Publication PMC7862700, “An all-to-all approach to the identification of sequence-specific readers for epigenetic DNA modifications on cytosine”

What was measured:
Assay in all cases: DAPPL (digital affinity profiling via proximity ligation, sequencing); 10 mM Tris-HCl pH 7.5, 50 mM NaCl, 1 mM DTT, 4% glycerol, room temperature, 30 min; GST-TFs on glutathione beads, 16-mer random dsDNA library, 0.1% formaldehyde crosslink after washing; high values mean tight binding
FLI1 = target: T1, FLI1 (Homo sapiens, UniProt Q01543 1-452); conditions: protein: recombinant; tags: N-terminal GST; dsDNA, one strand shown
T1 sequence: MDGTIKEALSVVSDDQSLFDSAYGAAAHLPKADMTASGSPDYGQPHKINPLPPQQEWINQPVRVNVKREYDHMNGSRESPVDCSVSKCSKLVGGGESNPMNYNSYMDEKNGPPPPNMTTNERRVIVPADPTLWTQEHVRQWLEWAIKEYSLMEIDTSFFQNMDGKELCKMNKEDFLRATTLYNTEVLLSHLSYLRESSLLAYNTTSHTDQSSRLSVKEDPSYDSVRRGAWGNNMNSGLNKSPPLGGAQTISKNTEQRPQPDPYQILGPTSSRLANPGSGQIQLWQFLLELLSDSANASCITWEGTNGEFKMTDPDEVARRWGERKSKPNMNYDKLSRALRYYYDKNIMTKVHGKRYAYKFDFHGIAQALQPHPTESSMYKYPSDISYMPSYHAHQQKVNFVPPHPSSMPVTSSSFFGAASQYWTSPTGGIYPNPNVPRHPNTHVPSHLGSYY
Outline: (§1)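 A tag-only sample was pooled with DNA-barcoded human transcription factors that had been expressed in yeast as GST fusions and captured on glutathione beads. The pools were incubated for 30 min at room temperature with 200 nmole of a random double-stranded 16-mer DNA library in Tris/NaCl/DTT/glycerol buffer, then washed, crosslinked with 0.1% formaldehyde, proximity-ligated (BsaI/T4 ligase, 1 h, 37 °C), PCR-amplified and sequenced on an Illumina NextSeq500. Binding signal is each hexamer's read frequency for a factor divided by its frequency for the tag-only sample.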

ELK1 = target: T2, ELK1 (Homo sapiens, UniProt P19419 1-428); conditions: protein: recombinant; tags: N-terminal GST; dsDNA, one strand shown
T2 sequence: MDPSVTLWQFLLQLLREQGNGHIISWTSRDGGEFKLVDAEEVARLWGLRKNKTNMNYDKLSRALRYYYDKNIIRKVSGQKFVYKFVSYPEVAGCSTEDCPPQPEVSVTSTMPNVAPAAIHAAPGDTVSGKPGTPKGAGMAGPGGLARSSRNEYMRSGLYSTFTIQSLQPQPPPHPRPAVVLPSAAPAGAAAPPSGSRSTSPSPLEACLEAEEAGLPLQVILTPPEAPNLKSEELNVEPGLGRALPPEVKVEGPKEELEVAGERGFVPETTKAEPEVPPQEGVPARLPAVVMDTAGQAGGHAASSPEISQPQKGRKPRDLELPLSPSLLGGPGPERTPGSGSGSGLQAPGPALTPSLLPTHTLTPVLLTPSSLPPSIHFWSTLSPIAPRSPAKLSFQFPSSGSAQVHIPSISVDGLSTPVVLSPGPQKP
Outline: as §1

GABPA = target: T3, GABPA (Homo sapiens, UniProt Q06546 1-454); conditions: protein: recombinant; tags: N-terminal GST; dsDNA, one strand shown
T3 sequence: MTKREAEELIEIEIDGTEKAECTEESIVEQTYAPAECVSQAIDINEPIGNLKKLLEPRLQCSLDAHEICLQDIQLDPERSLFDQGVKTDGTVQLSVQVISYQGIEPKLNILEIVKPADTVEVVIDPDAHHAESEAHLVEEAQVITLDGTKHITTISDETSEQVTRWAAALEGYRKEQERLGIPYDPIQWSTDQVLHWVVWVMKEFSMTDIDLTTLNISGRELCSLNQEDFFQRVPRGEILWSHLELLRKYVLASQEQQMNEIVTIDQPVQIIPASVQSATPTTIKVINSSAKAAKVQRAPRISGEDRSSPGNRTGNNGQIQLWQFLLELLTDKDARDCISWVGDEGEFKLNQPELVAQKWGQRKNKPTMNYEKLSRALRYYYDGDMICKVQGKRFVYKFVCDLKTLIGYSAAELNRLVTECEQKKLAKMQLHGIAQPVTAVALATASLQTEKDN
Outline: as §1

ERG = target: T4, ERG (Homo sapiens, UniProt P11308 1-479); conditions: protein: recombinant; tags: N-terminal GST; dsDNA, one strand shown
T4 sequence: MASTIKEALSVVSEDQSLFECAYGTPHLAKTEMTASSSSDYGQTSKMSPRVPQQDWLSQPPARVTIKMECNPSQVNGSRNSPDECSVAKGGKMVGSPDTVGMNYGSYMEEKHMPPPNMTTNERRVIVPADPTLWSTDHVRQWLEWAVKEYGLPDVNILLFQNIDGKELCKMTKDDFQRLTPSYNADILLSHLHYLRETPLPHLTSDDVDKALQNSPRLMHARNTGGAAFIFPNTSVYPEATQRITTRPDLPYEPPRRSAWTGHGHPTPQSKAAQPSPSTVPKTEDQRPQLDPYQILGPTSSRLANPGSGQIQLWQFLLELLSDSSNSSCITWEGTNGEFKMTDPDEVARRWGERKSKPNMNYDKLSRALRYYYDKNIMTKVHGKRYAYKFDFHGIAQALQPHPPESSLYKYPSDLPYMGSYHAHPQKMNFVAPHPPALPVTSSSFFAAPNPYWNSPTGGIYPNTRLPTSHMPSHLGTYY
Outline: as §1

ELF1 = ELF1 (Homo sapiens, UniProt P32519 1-619); conditions: protein: recombinant; tags: N-terminal GST; dsDNA, one strand shown
Outline: as §1

EHF = target: T5, EHF (Homo sapiens, UniProt Q9NZC4 1-300); conditions: protein: recombinant; tags: N-terminal GST; dsDNA, one strand shown
T5 sequence: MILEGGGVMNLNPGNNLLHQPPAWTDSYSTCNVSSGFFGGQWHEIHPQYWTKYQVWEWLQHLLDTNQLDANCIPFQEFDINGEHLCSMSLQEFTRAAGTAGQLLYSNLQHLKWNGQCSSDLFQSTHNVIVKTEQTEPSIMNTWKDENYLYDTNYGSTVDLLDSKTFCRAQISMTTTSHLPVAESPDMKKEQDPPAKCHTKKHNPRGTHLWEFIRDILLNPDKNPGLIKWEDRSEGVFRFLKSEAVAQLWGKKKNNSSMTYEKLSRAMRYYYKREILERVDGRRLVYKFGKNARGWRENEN
Outline: as §1

SPI1 = SPI1 (Homo sapiens, UniProt P17947 1-270); conditions: protein: recombinant; tags: N-terminal GST; dsDNA, one strand shown
Outline: as §1

SPIB = SPIB (Homo sapiens, UniProt Q01892 1-262); conditions: protein: recombinant; tags: N-terminal GST; dsDNA, one strand shown
Outline: as §1

ELK3 = target: T6, ELK3 (Homo sapiens, UniProt P41970 1-407); conditions: protein: recombinant; tags: N-terminal GST; dsDNA, one strand shown
T6 sequence: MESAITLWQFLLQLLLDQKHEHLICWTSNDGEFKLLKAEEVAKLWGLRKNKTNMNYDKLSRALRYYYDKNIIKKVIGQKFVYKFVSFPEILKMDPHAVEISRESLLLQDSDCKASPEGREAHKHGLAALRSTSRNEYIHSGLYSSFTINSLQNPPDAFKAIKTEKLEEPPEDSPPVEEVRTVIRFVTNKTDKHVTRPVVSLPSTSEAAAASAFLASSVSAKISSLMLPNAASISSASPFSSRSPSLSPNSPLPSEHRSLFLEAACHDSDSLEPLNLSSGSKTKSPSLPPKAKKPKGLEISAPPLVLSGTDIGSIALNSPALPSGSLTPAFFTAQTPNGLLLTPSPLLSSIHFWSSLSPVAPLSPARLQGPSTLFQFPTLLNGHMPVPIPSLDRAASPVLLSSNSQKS
Outline: as §1

FEV = target: T7, FEV (Homo sapiens, UniProt Q99581 1-238); conditions: protein: recombinant; tags: N-terminal GST; dsDNA, one strand shown
T7 sequence: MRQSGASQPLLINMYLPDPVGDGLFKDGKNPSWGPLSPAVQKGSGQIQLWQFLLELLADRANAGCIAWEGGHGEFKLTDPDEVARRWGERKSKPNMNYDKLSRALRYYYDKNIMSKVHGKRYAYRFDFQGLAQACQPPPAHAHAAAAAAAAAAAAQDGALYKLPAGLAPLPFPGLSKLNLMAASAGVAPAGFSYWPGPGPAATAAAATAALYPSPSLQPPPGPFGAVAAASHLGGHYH
Outline: as §1

ETV5 = ETV5 (Homo sapiens, UniProt P41161 1-510); conditions: protein: recombinant; tags: N-terminal GST; dsDNA, one strand shown
Outline: as §1

HSF1 = HSF1 (Homo sapiens, UniProt Q00613 1-529); conditions: protein: recombinant; tags: N-terminal GST; chain copies: 3; dsDNA, one strand shown
Outline: as §1

ELF4 = ELF4 (Homo sapiens, UniProt Q99607 1-663); conditions: protein: recombinant; tags: N-terminal GST; dsDNA, one strand shown
Outline: as §1

ELK4 = target: T8, ELK4 (Homo sapiens, UniProt P28324-2 1-405); conditions: protein: recombinant; tags: N-terminal GST; dsDNA, one strand shown
T8 sequence: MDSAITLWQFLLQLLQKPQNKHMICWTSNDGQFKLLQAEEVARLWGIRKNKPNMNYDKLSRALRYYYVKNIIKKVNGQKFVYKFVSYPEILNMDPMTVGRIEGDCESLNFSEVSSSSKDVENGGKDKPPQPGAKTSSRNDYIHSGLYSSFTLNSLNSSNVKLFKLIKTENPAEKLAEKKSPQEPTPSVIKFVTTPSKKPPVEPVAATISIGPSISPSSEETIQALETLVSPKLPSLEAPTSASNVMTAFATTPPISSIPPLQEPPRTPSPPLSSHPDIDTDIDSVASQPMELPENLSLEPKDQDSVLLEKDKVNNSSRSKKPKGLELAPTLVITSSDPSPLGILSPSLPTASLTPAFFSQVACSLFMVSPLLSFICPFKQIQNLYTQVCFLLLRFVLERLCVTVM
Outline: as §1

ETV2 = target: T9, ETV2 (Homo sapiens, UniProt O00321 1-342); conditions: protein: recombinant; tags: N-terminal GST; dsDNA, one strand shown
T9 sequence: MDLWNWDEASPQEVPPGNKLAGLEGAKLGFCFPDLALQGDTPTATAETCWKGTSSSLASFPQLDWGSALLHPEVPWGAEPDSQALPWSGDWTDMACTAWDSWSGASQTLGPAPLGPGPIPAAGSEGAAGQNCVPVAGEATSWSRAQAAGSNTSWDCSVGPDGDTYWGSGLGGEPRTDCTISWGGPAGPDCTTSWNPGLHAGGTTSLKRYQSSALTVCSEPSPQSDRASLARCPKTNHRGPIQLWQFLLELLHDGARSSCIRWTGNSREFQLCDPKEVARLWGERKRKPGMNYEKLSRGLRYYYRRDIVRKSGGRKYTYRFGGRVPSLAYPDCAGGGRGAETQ
Outline: as §1

ELF3 = target: T10, ELF3 (Homo sapiens, UniProt P78545 1-371); conditions: protein: recombinant; tags: N-terminal GST; dsDNA, one strand shown
T10 sequence: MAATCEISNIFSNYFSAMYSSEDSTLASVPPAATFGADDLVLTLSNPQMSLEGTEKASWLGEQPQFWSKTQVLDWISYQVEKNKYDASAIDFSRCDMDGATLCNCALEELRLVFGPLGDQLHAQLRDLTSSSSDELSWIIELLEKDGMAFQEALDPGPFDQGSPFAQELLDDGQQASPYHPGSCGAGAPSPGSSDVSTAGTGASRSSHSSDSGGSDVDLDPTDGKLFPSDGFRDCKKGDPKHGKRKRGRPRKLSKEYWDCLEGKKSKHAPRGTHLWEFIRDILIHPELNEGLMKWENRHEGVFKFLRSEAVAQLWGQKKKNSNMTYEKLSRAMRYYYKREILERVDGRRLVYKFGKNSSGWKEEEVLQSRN
Outline: as §1

CRX = CRX (Homo sapiens, UniProt O43186 1-299); conditions: protein: recombinant; tags: N-terminal GST; dsDNA, one strand shown
Outline: as §1

ETV1 = ETV1 (Homo sapiens, UniProt P50549 1-477); conditions: protein: recombinant; tags: N-terminal GST; dsDNA, one strand shown
Outline: as §1

Chain of CRX (O43186 whole entry): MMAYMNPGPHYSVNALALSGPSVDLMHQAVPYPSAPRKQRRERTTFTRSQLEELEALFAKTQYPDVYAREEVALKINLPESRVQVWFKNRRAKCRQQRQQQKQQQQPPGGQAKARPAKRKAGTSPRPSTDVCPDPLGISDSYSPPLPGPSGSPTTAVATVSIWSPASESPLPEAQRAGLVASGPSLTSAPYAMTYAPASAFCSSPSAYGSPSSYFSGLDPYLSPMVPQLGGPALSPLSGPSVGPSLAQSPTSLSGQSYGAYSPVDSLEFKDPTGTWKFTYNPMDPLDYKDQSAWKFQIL
Chain of ELF4 (Q99607 whole entry): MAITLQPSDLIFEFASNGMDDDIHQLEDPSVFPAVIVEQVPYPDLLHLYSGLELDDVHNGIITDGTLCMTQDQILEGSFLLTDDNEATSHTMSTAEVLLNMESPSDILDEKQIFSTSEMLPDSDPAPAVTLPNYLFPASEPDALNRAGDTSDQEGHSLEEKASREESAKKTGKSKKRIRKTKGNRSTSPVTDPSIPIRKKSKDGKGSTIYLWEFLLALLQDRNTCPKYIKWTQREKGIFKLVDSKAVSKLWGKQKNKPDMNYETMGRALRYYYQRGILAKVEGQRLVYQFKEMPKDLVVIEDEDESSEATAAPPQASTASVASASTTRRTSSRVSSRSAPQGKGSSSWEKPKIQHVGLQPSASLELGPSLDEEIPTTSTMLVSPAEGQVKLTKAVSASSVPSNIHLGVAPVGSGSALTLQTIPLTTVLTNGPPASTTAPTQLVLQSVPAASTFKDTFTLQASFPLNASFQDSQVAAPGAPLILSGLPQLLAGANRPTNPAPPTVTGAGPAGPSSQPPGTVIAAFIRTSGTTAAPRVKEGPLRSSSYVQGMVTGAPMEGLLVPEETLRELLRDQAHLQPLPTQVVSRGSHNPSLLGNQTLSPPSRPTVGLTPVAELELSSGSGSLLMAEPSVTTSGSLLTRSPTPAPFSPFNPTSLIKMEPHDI
Chain of ETV5 (P41161 whole entry): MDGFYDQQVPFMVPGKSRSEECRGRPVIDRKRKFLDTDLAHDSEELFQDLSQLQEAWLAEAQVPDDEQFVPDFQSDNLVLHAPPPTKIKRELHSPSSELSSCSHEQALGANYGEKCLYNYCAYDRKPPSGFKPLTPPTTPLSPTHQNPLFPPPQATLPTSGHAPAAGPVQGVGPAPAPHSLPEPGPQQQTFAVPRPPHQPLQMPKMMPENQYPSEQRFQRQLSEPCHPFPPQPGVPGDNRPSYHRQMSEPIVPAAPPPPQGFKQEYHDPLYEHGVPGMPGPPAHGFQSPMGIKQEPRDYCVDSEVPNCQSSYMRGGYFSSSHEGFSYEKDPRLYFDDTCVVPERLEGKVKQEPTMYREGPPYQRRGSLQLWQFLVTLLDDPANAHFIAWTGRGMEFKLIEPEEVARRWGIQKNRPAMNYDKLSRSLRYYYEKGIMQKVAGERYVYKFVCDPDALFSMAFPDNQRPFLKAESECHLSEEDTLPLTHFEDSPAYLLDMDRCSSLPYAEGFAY
Chain of ELF1 (P32519 whole entry): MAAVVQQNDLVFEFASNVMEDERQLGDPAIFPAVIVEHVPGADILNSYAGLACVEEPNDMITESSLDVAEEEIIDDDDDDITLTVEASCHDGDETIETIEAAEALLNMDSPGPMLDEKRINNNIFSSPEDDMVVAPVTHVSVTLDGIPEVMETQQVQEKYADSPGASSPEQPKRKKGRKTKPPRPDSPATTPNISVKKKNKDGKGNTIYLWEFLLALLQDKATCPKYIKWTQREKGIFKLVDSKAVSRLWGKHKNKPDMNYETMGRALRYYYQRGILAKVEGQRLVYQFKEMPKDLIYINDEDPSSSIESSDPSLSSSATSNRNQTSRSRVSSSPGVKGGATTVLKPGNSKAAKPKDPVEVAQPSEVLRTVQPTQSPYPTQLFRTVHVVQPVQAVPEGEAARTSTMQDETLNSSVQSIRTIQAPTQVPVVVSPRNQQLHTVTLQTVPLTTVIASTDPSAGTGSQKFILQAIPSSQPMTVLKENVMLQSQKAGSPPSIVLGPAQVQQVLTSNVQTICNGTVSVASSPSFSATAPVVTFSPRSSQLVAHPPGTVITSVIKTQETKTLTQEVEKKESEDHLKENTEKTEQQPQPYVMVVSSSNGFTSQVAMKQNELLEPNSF
Chain of SPIB (Q01892 whole entry): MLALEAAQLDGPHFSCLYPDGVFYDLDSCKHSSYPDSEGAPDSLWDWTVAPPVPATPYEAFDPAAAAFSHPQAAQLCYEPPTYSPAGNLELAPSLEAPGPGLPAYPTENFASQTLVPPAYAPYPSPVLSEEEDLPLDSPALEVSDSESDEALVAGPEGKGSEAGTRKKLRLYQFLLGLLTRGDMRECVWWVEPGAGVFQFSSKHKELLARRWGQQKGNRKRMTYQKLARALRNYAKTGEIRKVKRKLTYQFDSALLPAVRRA
Chain of HSF1 (Q00613 whole entry): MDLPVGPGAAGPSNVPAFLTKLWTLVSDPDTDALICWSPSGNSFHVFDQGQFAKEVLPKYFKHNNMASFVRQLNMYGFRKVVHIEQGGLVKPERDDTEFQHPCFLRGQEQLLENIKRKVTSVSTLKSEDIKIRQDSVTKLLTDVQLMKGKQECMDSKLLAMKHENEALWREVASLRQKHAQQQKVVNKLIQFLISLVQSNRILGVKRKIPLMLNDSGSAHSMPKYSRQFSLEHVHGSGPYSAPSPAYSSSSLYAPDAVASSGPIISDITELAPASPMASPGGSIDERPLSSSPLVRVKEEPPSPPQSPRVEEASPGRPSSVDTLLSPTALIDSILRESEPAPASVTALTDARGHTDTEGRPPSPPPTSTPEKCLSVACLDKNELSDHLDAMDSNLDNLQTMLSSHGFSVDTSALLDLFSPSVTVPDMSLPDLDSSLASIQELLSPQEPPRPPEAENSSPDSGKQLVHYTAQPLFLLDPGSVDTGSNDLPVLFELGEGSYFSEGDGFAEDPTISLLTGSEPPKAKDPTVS
Chain of ETV1 (P50549 whole entry): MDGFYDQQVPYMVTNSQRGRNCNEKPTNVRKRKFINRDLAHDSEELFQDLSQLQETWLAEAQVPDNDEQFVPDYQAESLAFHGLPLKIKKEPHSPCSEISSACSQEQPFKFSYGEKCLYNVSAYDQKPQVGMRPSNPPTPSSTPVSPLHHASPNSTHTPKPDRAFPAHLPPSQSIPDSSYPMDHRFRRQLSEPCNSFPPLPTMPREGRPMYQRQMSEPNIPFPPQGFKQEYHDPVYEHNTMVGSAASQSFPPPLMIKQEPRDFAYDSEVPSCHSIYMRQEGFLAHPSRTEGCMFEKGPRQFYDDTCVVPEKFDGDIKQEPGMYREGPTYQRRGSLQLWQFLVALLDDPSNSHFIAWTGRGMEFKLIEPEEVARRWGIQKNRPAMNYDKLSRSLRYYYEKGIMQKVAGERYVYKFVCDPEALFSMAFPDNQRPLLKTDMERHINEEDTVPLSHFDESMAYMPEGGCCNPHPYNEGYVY

Sequence	binding signal (FLI1)	binding signal (ELK1)	binding signal (GABPA)	binding signal (ERG)	binding signal (ELF1)	binding signal (EHF)	binding signal (SPI1)	binding signal (SPIB)	binding signal (ELK3)	binding signal (FEV)	binding signal (ETV5)	binding signal (HSF1)	binding signal (ELF4)	binding signal (ELK4)	binding signal (ETV2)	binding signal (ELF3)	binding signal (CRX)	binding signal (ETV1)
CCATTG	1.33 fold enrichment (6-mer frequency, TF over GST control)	1.16 fold enrichment (6-mer frequency, TF over GST control)	1.32 fold enrichment (6-mer frequency, TF over GST control)	1.19 fold enrichment (6-mer frequency, TF over GST control)	1.15 fold enrichment (6-mer frequency, TF over GST control)	1.19 fold enrichment (6-mer frequency, TF over GST control)	1.25 fold enrichment (6-mer frequency, TF over GST control)	1.05 fold enrichment (6-mer frequency, TF over GST control)	1.16 fold enrichment (6-mer frequency, TF over GST control)	1.15 fold enrichment (6-mer frequency, TF over GST control)	1.16 fold enrichment (6-mer frequency, TF over GST control)	1.07 fold enrichment (6-mer frequency, TF over GST control)	1.17 fold enrichment (6-mer frequency, TF over GST control)	1.11 fold enrichment (6-mer frequency, TF over GST control)	1.26 fold enrichment (6-mer frequency, TF over GST control)	1.07 fold enrichment (6-mer frequency, TF over GST control)	1.02 fold enrichment (6-mer frequency, TF over GST control)	1.05 fold enrichment (6-mer frequency, TF over GST control)
ACAAGC	1.1 fold enrichment (6-mer frequency, TF over GST control)	1.11 fold enrichment (6-mer frequency, TF over GST control)	1.09 fold enrichment (6-mer frequency, TF over GST control)	1.08 fold enrichment (6-mer frequency, TF over GST control)	1.1 fold enrichment (6-mer frequency, TF over GST control)	1.08 fold enrichment (6-mer frequency, TF over GST control)	1.04 fold enrichment (6-mer frequency, TF over GST control)	1.12 fold enrichment (6-mer frequency, TF over GST control)	1.16 fold enrichment (6-mer frequency, TF over GST control)	1.09 fold enrichment (6-mer frequency, TF over GST control)	1.12 fold enrichment (6-mer frequency, TF over GST control)	1.01 fold enrichment (6-mer frequency, TF over GST control)	1.13 fold enrichment (6-mer frequency, TF over GST control)	1.12 fold enrichment (6-mer frequency, TF over GST control)	1.06 fold enrichment (6-mer frequency, TF over GST control)	1.07 fold enrichment (6-mer frequency, TF over GST control)	1.07 fold enrichment (6-mer frequency, TF over GST control)	1.16 fold enrichment (6-mer frequency, TF over GST control)
